These results are taken from PubChem BioAssay AID1851 (National Center for Advancing Translational Sciences (NCATS), 2009).

Values joined by “and” are separate entries in the source; they are usually repeats but may differ in a detail not shown here. Identical values can stand only once. Out of some 16,000 compounds screened, about 2,600 (16%) were called active. About 20% were inconclusive and are not listed. Calls follow the shape of the dose curve; as a rule, active = well fitted curve in the direction sought with a large enough effect; inconclusive = small, poorly fitted or top-dose-only effect, or effect the other way; inactive = no such curve, though single readings can be large or run the other way. A selection follows. Some structures have more than one record in an assay (separate samples or runs), and their calls can disagree. Peptide text beside a SMILES is read from it. * marks the point of attachment. Cbz = O=C(OCc1ccccc1)*
% is scaled to controls: 0 for no effect and ±100 for the full control effect.

This experiment deals with Cytochrome P450 2D6 (Homo sapiens) (UniProt P10635). Briefly: Cytochrome panel assay with activity outcomes. As to conditions: recombinant CYP, pro-luciferin dealkylation, luminescence, p450-cyp2d6; series mostly up to 57.1 µM.
Cytochrome P450 2D6 (Homo sapiens), sequence (P10635 whole entry, looked up): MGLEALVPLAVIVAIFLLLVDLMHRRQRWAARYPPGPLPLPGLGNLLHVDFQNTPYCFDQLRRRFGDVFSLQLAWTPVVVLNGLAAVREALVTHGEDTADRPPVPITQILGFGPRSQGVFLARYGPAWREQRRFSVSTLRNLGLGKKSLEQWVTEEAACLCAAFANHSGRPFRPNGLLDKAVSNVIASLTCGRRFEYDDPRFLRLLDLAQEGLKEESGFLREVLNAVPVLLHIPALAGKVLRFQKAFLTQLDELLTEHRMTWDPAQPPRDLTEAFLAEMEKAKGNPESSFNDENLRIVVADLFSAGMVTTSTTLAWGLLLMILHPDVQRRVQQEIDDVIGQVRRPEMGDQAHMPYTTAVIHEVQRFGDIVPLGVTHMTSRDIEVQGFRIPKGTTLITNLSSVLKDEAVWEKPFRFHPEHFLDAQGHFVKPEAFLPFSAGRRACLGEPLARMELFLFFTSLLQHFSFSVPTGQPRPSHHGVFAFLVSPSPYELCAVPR
With `O=C1C=C(Nc2nc(C(=O)O)cc(=O)[nH]2)c2ccccc2C1=O`, the activity, negative = inhibition is -6.72% [at 11.4 µM] (inactive). As to `CC(C)NC[C@H](O)c1ccc2ccccc2c1`, the AC50 (commonly the concentration at which the activity in the assay is half-maximal) was 3.16 µM (active) and inactive. On the same count and under the same terms, with `Cc1cc(=O)oc(C)c1C(=O)NCc1ccccn1` the entry was “inactive”. Take `CCc1nc2cc(CC(=O)O)ccc2o1`: the AC50 result is “inactive”.

On to `O=C(NC1CCCCC1)C(c1cccs1)N(Cc1cccs1)C(=O)c1ccco1` (configuration not stated), for which the half-maximal activity concentration (AC50) was 17.8 µM (active).

Turning to `CCCOc1ccc(CSC(CC(=O)O)C(=O)O)cc1` (configuration not stated), the AC50 entry was “inactive”. With `CCN(CC)c1ccc(NC(=O)c2cccc(F)c2)c(C)c1`, the AC50 result was “inactive”. Same read-out and setting: the value for `CCCCCNCc1cccc(Br)c1` was 2 µM (active). The same measure, in the same setting: with `COc1ccccc1NC(=O)c1nn(-c2cccc(C(F)(F)F)c2)ccc1=O` the entry was “inactive”; with `Cc1ccc(Oc2cc(N3CCOCC3)nc(-c3ccccc3)n2)cc1`, “inactive”. Turning to `COc1ccc(Cn2nnnc2C(c2ccccc2Cl)N2CCC(C(N)=O)CC2)cc1` (configuration not stated), the AC50 entry was “inactive”.

With `O=C1CC(c2ccc3c(c2)OCO3)Sc2nc3ccccc3n21` (configuration not stated), the AC50 was 8.91 µM (active).

Turning to `NC(=O)Nn1c(CCC(=O)O)ccc1-c1ccc(F)cc1`, the AC50 result was “inactive”. Regarding `C=CCCCCCCCCC(=O)Nc1c[nH]c(=O)[nH]c1=O`, the AC50 result was “inactive”.

As for `CCOc1cc(/C=C2\N=C(C)OC2=O)cc(Br)c1OCC(=O)OC`, the AC50 entry is “inactive”. Same read-out and setting: the value for `N[C@@H](C(=O)O)[C@H](CC(=O)O)c1ccc(Cl)cc1` was 2.51 µM (active); that for `N#Cc1c[nH]n2c(=O)c3c(nc12)CCCC3` was “inactive”. As for `CNC(=O)/C=C1\NC(C)(C)Cc2c1ccc1ccccc21`, the AC50 is 14.1 µM (active). The same measure, in the same setting: the value for `O=C(Nc1ccc(N=Nc2ccccc2)cc1)c1ccc(Cl)cc1Cl` was “inactive”. In the case of `C[C@@H](C(=O)Nc1ccc2ccccc2c1)[C@@H]1C[C@@]1(C)[C@@H](NS(=O)(=O)c1ccc2ccccc2c1)c1ccccc1`, the AC50 result was “inactive”.

`O=C(COc1ccccc1Cl)Nc1cc(Cl)ccc1Oc1ccccc1`: the AC50 entry was “inactive”. Still for that read-out and setting: the value for `COc1ccc(C2N=C(N)N=C(N)N2c2ccccc2OC)cc1OC` (configuration not stated) was 7.08 µM (active); that for `COc1ccccc1CN1CCC2(CC1)CCN(S(=O)(=O)c1ccccc1)CC2` was 0.158 µM (active).

As for `O=C(O)c1ccccc1N[C@H](c1ccccc1)c1ccc2cccnc2c1O`, the activity, negative = inhibition was -6.89% [at 11.4 µM] (inactive). `Cc1nc2ccccc2nc1-c1ccc(N=[N+]([O-])c2ccc(-c3nc4ccccc4nc3C)cc2)cc1`: the activity, negative = inhibition was -15.4% [at 11.4 µM] (inactive). As to `Cc1ccc(S(=O)(=O)N[C@H]2COC(=O)C/C=C\[C@@H](C)[C@H](NS(=O)(=O)c3ccc(C)cc3)COC(=O)C/C=C\[C@H]2C)cc1`, the activity, negative = inhibition was 4.7% [at 11.4 µM] (inactive). Regarding `O=[N+]([O-])c1ccc2ncccc2c1CCc1c([N+](=O)[O-])ccc2ncccc12`, the activity, negative = inhibition is -19.7% [at 11.4 µM] (inactive). The same measure, in the same setting: the value for `O=C(O)CNc1ccc(C(=O)O)cc1` was 8.05% [at 11.4 µM] (inactive); that for `NS(=O)(=O)c1ccc(N=Nc2ccc(O)c(C(=O)O)c2)cc1` was -7.58% [at 11.4 µM] (inactive). For `Cc1cc2c(cc1C)NC(c1nc3ccccc3[nH]1)C1=C(CC(C)(C)CC1=O)N2` (configuration not stated), the AC50 entry is “inactive”. `NC(=O)c1cc[n+](CC2=C(C(=O)O)N3C(=O)[C@@H](NC(=O)[C@H](c4ccccc4)S(=O)(=O)[O-])[C@@H]3SC2)cc1`: the AC50 entry is “inactive”. In the case of `CC(C)[C@]1(Cl)CC[C@@H]2[C@]3(C)CCC[C@@](C)(C(=O)O)[C@H]3C[C@H](Cl)[C@@]2(Cl)[C@H]1Cl`, the activity, negative = inhibition was 4.09% [at 11.4 µM] (inactive). Turning to `O=C(O)CCCc1ccc2ccccc2c1`, the activity, negative = inhibition is 0.631% [at 11.4 µM] (inactive).

As for `Cc1ccc(-n2cnc(=O)c3cccnc32)cc1`, the AC50 entry is “inactive”.

Take `Cn1c(=NC(=O)CCl)sc2ccccc21`: the AC50 result was “inactive”. Same read-out and setting: the value for `C=CC[N+]1(CC#CCOC(c2ccccc2)c2ccccc2)CCOCC1` was 7.08 µM (active); that for `Cc1nc2ccccc2c(=O)n1NC(=O)c1ccccc1Cl` was “inactive”. Regarding `O=C1CC(c2cccs2)c2cc3c(cc2N1)OCO3` (configuration not stated), the AC50 is 8.91 µM (active). With `Cc1cccc(NC(=O)CCS(=O)(=O)c2cccc3nsnc23)c1C`, the AC50 result was “inactive”.

As to `CCOC(=O)c1nnn(-c2nc(OC)nc(N3CCCCC3)n2)c1-c1ccccc1`, the AC50 was 17.8 µM (active). With `Cn1cccc1C(=O)N1CCC2(CC1)CN(C(c1ccccc1)c1ccccc1)C2`, the AC50 is 3.16 µM (active). On the same count and under the same terms, the value for `Cc1ccc(NC(=O)c2sccc2SCc2cccc(C(F)(F)F)c2)cc1` was “inactive”.

Consider `N=C(N)SCCc1cnc[nH]1`, for which the AC50 was 25.1 µM (active) and 6.31 µM (active).

For `CC(C)CO/N=C1/[C@H]2O[C@@H]2[C@@H](O)[C@H]2[C@H]1CCn1c(=O)n(-c3ccccc3)c(=O)n12`, the activity, negative = inhibition is 12.6% [at 11.4 µM] (inactive). Turning to `CCOc1cc(C)c(S(=O)(=O)Nc2ccc3cn[nH]c3c2)cc1C`, the concentration at half-maximal activity (AC50) is 0.631 µM (active). The same measure, in the same setting: the value for `COC(=O)C1CCC(C)(C(=O)Nc2ccccc2)C1(C)C` (configuration not stated) was “inactive”. `COCC(=O)N1CCC2(CC1)CN(C(=O)Nc1ccc(OC)cc1)C2`: the AC50 entry was “inactive”. On the same count and under the same terms, with `Cc1cc(C(=O)CSc2nnc(N)s2)c(C)n1CCc1ccc(F)cc1` the figure was 7.08 µM (active); with `Cc1cccc(NC(=O)C2(c3ccccc3)CC2(Cl)Cl)c1` (configuration not stated), 17.8 µM (active).

In the case of `O=C(O)c1ccccc1C(=O)NCc1ccc(F)cc1`, the AC50 result is “inactive”. Same read-out and setting: with `COc1ccccc1CNc1cc(-c2ccoc2)ncn1` the figure was 15.8 µM (active); with `O=C(CCNS(=O)(=O)c1cccs1)N1CCCCCC1`, “inactive”. On the same count and under the same terms, the value for `O=C(N/N=C/c1ccco1)c1ccc(Br)o1` was “inactive”. For the compound `CC(C)(Oc1ccc(-c2cccc3ccccc23)cc1)C(=O)O`, the activity, negative = inhibition is 11.3% [at 11.4 µM] (inactive). On to `COC(=O)C/C=C\[C@@H](C)[C@@H](/C=N\O[C@@H](C)CN1CCCCc2nc(C)c(C)cc21)NS(=O)(=O)c1ccc(C)cc1`, for which the activity, negative = inhibition was 2.33% [at 11.4 µM] (inactive).

Turning to `N#CCCn1c(=O)cnc2cnc(N3CCNCC3)nc21`, the AC50 result is “inactive”. `CC1=N/C(=C\c2ccc([N+](=O)[O-])cc2)C(=O)N1c1ccc(Br)c(C)c1`: the AC50 entry was “inactive”.

For the compound `O=[N+]([O-])c1cccc(/C(=N/N=C/c2ccccc2Br)C23CN4CN(CN(C4)C2)C3)c1`, the AC50 entry was “inactive”.

For `CCOC(=O)CCN1C(=O)[C@H]2[C@H]3[C@H](O)[C@H](O)C/C(=N/OC[C@@H](O)COCc4ccco4)[C@@H]3CC[C@@H]2C1=O`, the activity, negative = inhibition is 7.94% [at 11.4 µM] (inactive). Still for that read-out and setting: with `NC(=O)c1csc(-c2ccc(CO)o2)n1` the figure was 0.271% [at 11.4 µM] (inactive). `N#Cc1ccc(-c2ccccc2)nc1SCC(=O)c1cccc(Cl)c1`: the AC50 entry is “inactive”. On the same count and under the same terms, with `CC1CCN(C(=O)Nc2ccc3nsnc3c2)CC1` the entry was “inactive”. Consider `N[C@@H]1[C@@H]2[C@@H]3C[C@H]4N(CC[C@@]14C(=O)C(=O)O)CC3=CCO[C@@H]2CC(=O)O`, for which the activity, negative = inhibition is -4.74% [at 11.4 µM] (inactive). As for `COc1ccc(OC)c(-c2cc(C(=O)O)c3cc4ccccc4cc3n2)c1`, the AC50 was 3.98 µM (active). On the same count and under the same terms, with `CC(C)Nc1nc(Oc2ccc(Cl)cc2)cc(C(F)(F)F)n1` the entry was “inactive”. For `O=C(COc1ccc([N+](=O)[O-])cc1)Nc1ccc(C(=O)NCc2cccnc2)cc1`, the AC50 is 3.16 µM (active). `CCc1cc[n+](-c2nc3ccccc3nc2C(=C=[N-])C#N)cc1`: the AC50 result is “inactive”.

`CCCc1nnc(NC(=O)CN2C(=O)C3C4C=CC(C4)C3C2=O)s1` (configuration not stated): the AC50 result is “inactive”. As to `O=C(NC[C@@H](O)CO)c1c(I)c(C(=O)NC[C@@H](O)CO)c(I)c(N(CCO)C(=O)CO)c1I`, the AC50 result was “inactive”. In the case of `O=S(=O)(c1ccccc1)N1CCCC1c1nc2ccccc2s1` (configuration not stated), the AC50 entry was “inactive”. On the same count and under the same terms, the value for `COc1ccc(-c2nc(CSCC(=O)NCC3CCCO3)c(C)o2)cc1OC` (configuration not stated) was “inactive”; that for `O=S(=O)(c1ccccc1)N1CCC[C@@]2(CCN(Cc3nccs3)C2)C1` was 2.51 µM (active); that for `Cc1cnc(CNc2ccnc(-c3c(C)noc3C)n2)cn1` was “inactive”. Same read-out and setting: the value for `COC(=O)c1c(-c2cc(OC)c(OC)c(OC)c2)c2ccc(OCc3ccccn3)cc2c(=O)n1-c1ccc(N)cc1` was “inactive”. Consider `Cc1cnc(CNc2ccnc(-c3ccccc3C(F)(F)F)n2)cn1`, for which the AC50 entry is “inactive”. For the compound `Cc1ncc(CO)c(CO)c1O`, the activity, negative = inhibition is -5.06% [at 25.6 µM] (inactive).

On to `CSc1cc(C)nc(NC(C)=O)n1`, for which the AC50 result was “inactive”. Regarding `O=C(Cn1ccc2ccccc2c1=O)N1CCN(c2cccc(Cl)c2)CC1`, the AC50 result is “inactive”.

As to `CCN(CC)C(=O)CSc1nnc(C2CCCCC2)o1`, the AC50 entry is “inactive”.

On to `O=C(NC(C(=O)c1ccccc1)n1cnccc1=O)c1ccccc1` (configuration not stated), for which the AC50 entry was “inactive”. On the same count and under the same terms, with `O=C(NNS(=O)(=O)c1ccc(Cl)cc1)NC1CCCCC1` the entry was “inactive”; with `COc1ccc(-n2ncc3c(NCC4CCCO4)ncnc32)cc1` (configuration not stated), “inactive”. Still for that read-out and setting: with `O=C(CC1CCCCC1)N1CCC(c2nc(-c3ccc(S(=O)(=O)N4CCCC4)cc3)no2)CC1` the entry was “inactive”. In the case of `Cc1ccccc1CN1C2=NCCN2C(=O)C2=C1CCN(Cc1ccccc1)C2`, the activity, negative = inhibition was -16.1% [at 11.4 µM] (inactive). For `COC(=O)CCC(NC(=O)OCc1ccccc1)C(=O)NC(CC(C)C)C(=O)OC` (configuration not stated) (Cbz-Glu(OMe)-Leu-OMe; configuration not given here), the AC50 entry is “inactive”.

As to `COc1cc2c(c(O)c1OC)C(=O)C(OC)CCC2` (configuration not stated), the AC50 result is “inactive”. As to `COc1ccc(NC(=O)COC(=O)Cn2c(C)nc3ccccc32)cc1OC`, the AC50 result was “inactive”. As to `CN(C)CC(O)COc1ccc(C(C)(C)c2ccc(OCC(O)CN(C)C)cc2)cc1` (configuration not stated), the AC50 entry was “inactive”. On the same count and under the same terms, with `Cn1cccc1C(=O)N1CCC2(CCCN(Cc3ccncc3)C2)CC1` the figure was 7.94 µM (active). Regarding `COc1ccc(C=Nc2c(O)ccc3ccccc23)cc1OC`, the activity, negative = inhibition is -7.34% [at 11.4 µM] (inactive). Take `CC(O)(P(=O)(O)O)P(=O)(O)O`: the AC50 result is “inactive”. As for `CC[C@@H]1OC(=O)[C@H](C)[C@H](O[C@@H]2C[C@](C)(OC)[C@H](O)[C@H](C)O2)[C@H](C)[C@H](O[C@@H]2O[C@@H](C)C[C@@H](N(C)C)[C@@H]2O)[C@](C)(O)C[C@H](C)[C@@H]2N[C@H](COCCOC)O[C@H]([C@@H]2C)[C@]1(C)O`, the AC50 entry was “inactive”. Turning to `COC(=O)c1sccc1NC(=O)c1cc(-c2cc(C)ccc2C)nc2ccccc12`, the AC50 entry was “inactive”. With `Cc1cc2cccc(C)c2nc1SCC(=O)N(C)c1nc(-c2ccccc2)cs1`, the AC50 entry was “inactive”. As to `COc1ccc2[nH]cc(CCNc3ncncc3-c3ccccc3C(F)(F)F)c2c1`, the concentration at half-maximal activity (AC50) is 2 µM (active).

Regarding `CC(N)=O`, the AC50 result is “inactive”. Still for that read-out and setting: the value for `CCOC(=O)N1CCN(Cc2nc3c(c(=O)[nH]c(=O)n3C)n2Cc2ccccc2C)CC1` was 12.6 µM (active).
